# Rows were chosen to be rich in hits. Some 2.3% of all compounds tested hit in one or more screens of this group.
# M1 PAM: human M1 muscarinic receptor positive allosteric modulators, primary screen, CHO-K1 cells, Fluo-8 calcium fluorescence, 1536-well; Muscarinic acetylcholine receptor M1 (Homo sapiens), P11229; CHO-K1 hM1, ACh EC20; 0% = ACh EC20, 100% = maximal ACh; activation, % at 3 µM; actives 0.088% (n = 360,000); AID 588819, 2011; in the data active = activation above about 19%, passing the limit was not always enough
# Target sequence (P11229 whole entry, looked up): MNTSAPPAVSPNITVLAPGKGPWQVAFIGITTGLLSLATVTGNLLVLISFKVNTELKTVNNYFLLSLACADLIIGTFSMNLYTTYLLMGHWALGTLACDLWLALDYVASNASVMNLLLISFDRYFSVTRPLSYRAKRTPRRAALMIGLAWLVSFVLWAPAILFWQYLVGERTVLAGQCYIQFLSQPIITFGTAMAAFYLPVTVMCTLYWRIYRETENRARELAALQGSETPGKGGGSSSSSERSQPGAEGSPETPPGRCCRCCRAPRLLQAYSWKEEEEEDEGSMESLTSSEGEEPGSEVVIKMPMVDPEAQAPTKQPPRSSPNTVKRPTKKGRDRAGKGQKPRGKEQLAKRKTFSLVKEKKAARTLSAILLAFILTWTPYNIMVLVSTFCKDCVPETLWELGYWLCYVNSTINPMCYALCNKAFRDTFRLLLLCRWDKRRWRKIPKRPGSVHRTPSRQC
# CHRM1 agonist: human M1 muscarinic receptor agonists, primary screen, Fluo-8 calcium fluorescence, CHO-K1 cells, HTS; Muscarinic acetylcholine receptor M1 (Homo sapiens), P11229; CHO-K1 hM1, agonist mode; 0% DMSO, 100% acetylcholine EC100; activation, % at 3 µM; actives 0.33% (n = 360,000); AID 588814, 2011;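 active = activation above the run's mean compound activation plus 3 SD, cut at about 16% in these data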;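 note: peak over basal fluorescence ratio within a 140 s kinetic read after compound addition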
# CHO-K1 Ca antag: M1 antagonist counterscreen hit in parental CHO-K1 cells | ATP-induced calcium, Fluo-8 fluorescence | inhibition, % at 3 µM | actives 0.6% (n = 360,000) | AID 602250;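 active = inhibition above a per-plate cutoff, the plate's mean sample inhibition plus 3 SD, cut at about 24% in these data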;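 note: 0% = DMSO plus EC80 ATP and 100% = DMSO alone without ATP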
# CHO-K1 Ca PAM: nonselective calcium activators in parental CHO-K1 cells, primary screen, counter-screen for M1 PAM project, cell-based, Fluo-8 calcium fluorescence, full deck, 1536-well; ATP EC20; 0% at ATP EC20, 100% at ATP max; activation, % at 3 µM; actives 0.02% (n = 360,000);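 active = activation above the run cutoff, the mean activation of all test compounds plus 3 SD, cut at about 40% in these data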;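 note: peak over basal fluorescence ratio in a 140 s read after ATP addition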
# CHRM1 antagonist: human M1 muscarinic receptor antagonists, primary screen, CHO-K1 cells, Fluo-8 calcium fluorescence, 1536-well; Muscarinic acetylcholine receptor M1 (Homo sapiens), P11229; CHO-K1 hM1, ACh EC80 antagonist; inhibition, % at 3 µM; actives 1.3% (n = 360,000);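 active = percent inhibition above its own plate's cutoff, namely the mean of that plate's compound wells plus 3 SD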;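 note: peak over basal fluorescence ratio during 140 s after agonist addition; 0% = ACh EC80 plus DMSO and 100% = DMSO alone without agonist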
# CHO-K1 Ca ag: counter-screen for M1 agonists: effect in parental CHO-K1 cells | Fluo-8 calcium fluorescence; scaled to maximal ATP response, vehicle zero | activation, % at 3 µM | actives 0.48% (n = 360,000); in the data active = activation above about 15%;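 note: untransfected CHO-K1 host cells lacking M1 receptor as counterscreen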
# Numbers without * were called inactive; nt = no result given.
SMILES,M1 PAM,CHRM1 agonist,CHO-K1 Ca antag,CHO-K1 Ca PAM,CHRM1 antagonist,CHO-K1 Ca ag
Cc1cccc(-n2c(SCC(=O)NCC3CCCO3)nc3ccccc3c2=O)c1C (stereo not drawn),8,-2,-14,23,-11,1
O=C(CSc1ccncc1)Nc1ccc2ccccc2c1,9,-6,-6,9,0,4
COc1ccc(NS(=O)(=O)c2ccc(C(=O)NCC3(N4CCOCC4)CCCCC3)cc2)cc1,4,15,-12,17,-7,15*
COc1ccc(-c2csc(NC(C)=O)n2)cc1OC,5,-4,-6,12,-13,0
Cc1ccccc1CS(=O)(=O)c1nnc([C@H](Cc2ccccc2)NC(=O)OC(C)(C)C)o1,3,-7,5,9,2,2
OC(C#CCN1CCCC1)(c1ccccc1)c1ccccc1,-25,-7,2,-9,100*,0
S=c1sscc1-c1ccccc1,14,-7,-16,24,-11,0
CN1CCN(c2nnc(-c3ccccc3)c(-c3ccccc3)n2)CC1,-20,-9,6,-13,39*,0
Cn1cc(CN2CCCC(C(=O)c3ccc(-c4ccccc4)c(F)c3)C2)cn1 (stereo not drawn),-29,-12,-13,30,28*,6
CN1CCN(C(=O)CN(c2cccc(Cl)c2)S(=O)(=O)c2ccccc2)CC1,-9,-5,-7,14,28*,0
COc1ccc(C)cc1NC(=O)COC(=O)Cc1ccc(-c2ccccc2)cc1,4,-5,-4,23,-10,1
Cc1ccc(C(=O)N(C)c2ccc(OCC(=O)N3c4ccc(C)cc4C4CN(C)CCC43)cc2)cc1 (stereo not drawn),-30,-15,6,-4,23*,0
COc1ccc(N(C)S(=O)(=O)c2ccc3c(c2)CCN3C(=O)C2CC2)c(OC)c1,-17,-4,-1,10,14,14
C=CCN1C(=O)NC(c2ccc(OC)cc2)(C(F)(F)F)S/C1=C(\C#N)c1nnc(N2CCOCC2)n1-c1ccccc1 (stereo not drawn),5,19*,-10,25,-8,3
O=C(Nc1ccc(Oc2ccccc2)nc1)C1CCN(Cc2cccc(F)c2)CC1,3,3,8,-2,-1,24*
O=C(Cc1c[nH]c2ccccc12)N1CCN(S(=O)(=O)c2cccc(Cl)c2Cl)CC1,6,-1,-12,-2,-9,4
CC(C)C[C@@H]1COc2cccc(N3CCC[C@@H]3CO)c2S(=O)(=O)N1,nt,nt,-14,16,nt,6
CCC(C(=O)NC1CCCCC1)n1c(SCc2cccc(C)c2)nc2ccncc21 (stereo not drawn),-29,-11,-9,7,28,2
Cc1ccc(S(=O)(=O)Nc2ccccc2C(=O)Nc2nc(-c3ccc(F)cc3)cs2)cc1,-17,-1,26*,5,35,16*
COCCNC(=O)C1(C)CCCN(Cc2ccc(Oc3ccccc3)cc2)C1 (stereo not drawn),-9,-8,-13,14,9,2
O=C(CNS(=O)(=O)c1ccc(Br)s1)NCCc1ccc(Cl)cc1,7,0,-20,-2,-11,2
O=C1C(CCCNC(=S)NCc2ccccc2)NC(=S)N1Cc1ccccc1 (stereo not drawn),5,-11,4,16,3,19*
CC1(C(=O)Nc2ccc3c(c2)OCO3)CCN1Cc1cccc2c1OCO2 (stereo not drawn),-6,1,-21,58*,-8,3
Cc1c(OCC(=O)N[C@H](C(=O)O)c2ccccc2)ccc2c3c(c(=O)oc12)CCCC3,12,-3,-5,21,-17,0
[2H]c1c([2H])c([2H])c(C(=O)c2sc(N3CCCCCC3)nc2-c2ccccc2)c([2H])c1[2H],-19,-5,-6,9,39*,0
COc1cccc(NC(=S)NC2CC(C)(C)NC(C)(C)C2)c1,-6,0,26*,-11,10,0

# High-throughput results deposited in PubChem BioAssay by The Scripps Research Institute Molecular Screening Center.
